According to PubChem BioAssay (EPA / NIEHS):
“And” between values parts separate entries of the source, which are not always exact repeats. Equal values may be shown once. The source made the active and inactive calls. The calls were made as follows: active = hit-call score of the fitted dose curve at least 0.9, where 1 is the maximum; inactive = score below 0.9.

read-out: E-selectin (Homo sapiens) (UniProt P16581); assay: BSK_LPS_Eselectin: BioMAP Diversity Plus: LPS Assay for Eselectin Biomarker Activity (AID 2283077); settings: primary human HUVEC with PBMC; actives raise or lower the signal
Procedure: BSK_LPS is a cell-based, multiplexed-readout assay that uses umbilical vein endothelium and peripheral blood mononuclear cells, a human vascular primary cell co-culture, with measurements taken at 24 hours after chemical dosing in a 96-well plate.BSK_LPS_Eselectin is an assay component measured in the BSK_LPS assay. It measures E-selectin antibody related to regulation of gene expression using ELISA technology.Data from the assay component BSK_LPS_Eselectin was analyzed into 1 assay endpoint. This assay endpoint, BSK_LPS_Eselectin, was analyzed with bidirectional fitting relative to DMSO as the negative control and baseline of activity. Using a type of binding reporter, gain or loss-of-signal activity can be used to understand changes in the signaling as they relate to the gene SELE. Furthermore, this assay endpoint can be referred to as a primary readout, because this assay has produced multiple assay endpoints where this one serves a signaling function. To generalize the intended target to other relatable targets, this assay endpoint is annotated to the cell adhesion molecules intended target family, where the subfamily is selectins.
The levels of cell surface (or secreted, indicated by the prefix "s") biomarker endpoints were measured by ELISA. Overt cytotoxicity to cells in confluent adherent cultures (all systems other than the BT system) was assessed by measuring total protein levels using sulforhodamine B (SRB) staining in parallel cultures at the time of biomarker measurements, indicated as SRB endpoints. For proliferation assays for adherent cell types, individual cell types are cultured at sub-confluence and relative cell numbers quantified by SRB staining at time points optimized for each system (48 h: 3C and CASM3C systems; 72 h: BT and HDF3CGF systems; 96 h: SAg system). SRB was performed by staining cells with 0.1% SRB after fixation with 10% TCA and reading wells at 560 nm.Viability and proliferation of PBMC (T cells) was quantified by Alamar Blue reduction for the SAg and BT systems. For PBMC viability (referred to as PBMC Cytotoxicity within the assay endpoint names), cells were plated (75,000/well in a 96-well plate) and then chemical samples added for 1 h before addition of activators, SEB and TSST-1 (20 ng/mL final concentration each). Cells were incubated for 90 h. Then, Alamar Blue (20 uL/well) (Invitrogen, Cat DAL1100) was added for 6 h, and the plates were read with a fluorescence microplate reader at 546/580 nm (excitation/emission). For PBMC proliferation, cells were plated and activated as above but incubated for only 16 h prior to addition of Alamar Blue. Plates were read after 6 h.

Chain of E-selectin (Homo sapiens) (P16581 whole entry, looked up): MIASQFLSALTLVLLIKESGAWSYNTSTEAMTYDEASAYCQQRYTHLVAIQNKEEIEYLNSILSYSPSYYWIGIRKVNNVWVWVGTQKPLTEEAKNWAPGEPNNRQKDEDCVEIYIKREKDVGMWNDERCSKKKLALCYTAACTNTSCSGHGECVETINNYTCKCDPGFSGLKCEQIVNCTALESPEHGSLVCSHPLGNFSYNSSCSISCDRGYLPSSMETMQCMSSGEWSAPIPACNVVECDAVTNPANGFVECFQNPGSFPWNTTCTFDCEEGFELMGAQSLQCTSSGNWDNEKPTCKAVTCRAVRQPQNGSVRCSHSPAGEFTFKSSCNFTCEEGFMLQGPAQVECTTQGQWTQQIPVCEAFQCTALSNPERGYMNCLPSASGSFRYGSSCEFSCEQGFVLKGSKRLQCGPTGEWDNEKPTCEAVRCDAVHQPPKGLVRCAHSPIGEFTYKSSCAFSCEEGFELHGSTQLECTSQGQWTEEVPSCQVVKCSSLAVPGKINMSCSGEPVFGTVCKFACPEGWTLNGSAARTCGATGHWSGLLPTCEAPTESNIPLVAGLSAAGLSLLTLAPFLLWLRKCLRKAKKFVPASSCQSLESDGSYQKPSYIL

| Structure (SMILES) | outcome | AC50 |
| --- | --- | --- |
| CCCCc1ccccc1 | inactive | – |
| CN(C)C(=O)Cl | inactive | – |
| c1nc[nH]n1 | inactive | – |
| O=S(=O)(F)C(F)(F)C(F)(F)C(F)(F)C(F)(F)C(F)(F)C(F)(F)C(F)(F)C(F)(F)F | inactive | – |
| CC(Cl)CN(C)C (stereo not given) | inactive | – |
| O=[N+]([O-])c1ccc(Cl)c(Cl)c1 | inactive | – |
| ClC1=C(Cl)C2(Cl)C3C(Cl)C(Cl)CC3C1(Cl)C2(Cl)Cl (stereo not given) | – | 30.4 µM (active) |
| O=C(O)C=CC(F)(C(F)(F)F)C(F)(F)F | inactive | – |
| ClC(Cl)=C(c1ccc(Cl)cc1)c1ccccc1Cl | – | 33.4 µM (active) |
| O=C(O)C(Cl)Cl | inactive | – |
| CCOP(=S)(OCC)SCS(=O)(=O)CC | inactive | – |
| CC(C)(C)OOC(C)(C)C | inactive | – |
| NC(=O)C(F)(F)C(F)(F)F | inactive | – |
| COP(=O)(O)OC | inactive | – |
| Nc1cc2c3c(c1)C(c1ccccc1)=N[C@@H](NC(=O)c1cccnc1)C(=O)N3CC2 | inactive | – |
| c1ccc2c(c1)Nc1ccccc1S2 | inactive | – |
| CSC(C)(C)C=NO | inactive | – |
| Nc1ccc([N+](=O)[O-])cc1Cl | inactive | – |
| CCNc1nc(Cl)nc(NC(C)(C)C)n1 | inactive | – |
| CCC1(c2ccccc2)C(=O)N=C(O)NC1=O (stereo not given) | inactive | – |

| Structure (SMILES) | outcome | AC50 |
| --- | --- | --- |
| OCC1CO1 (stereo not given) | inactive | – |
| Cc1c([N+](=O)[O-])cc2c(c1[N+](=O)[O-])C(C)(C)CC2(C)C | inactive | – |
| ClC(Cl)c1ccccc1 | inactive | – |
| CCCCCCCc1ccc(O)cc1 | – | 35.8 µM (active) |
| C=CC(=O)OCC(F)(F)C(F)F | – | 45.9 µM (active) and 47.4 µM (active) |
| CCOP(=S)(Oc1ccc([N+](=O)[O-])cc1)c1ccccc1 (stereo not given) | inactive | – |
| CCCCN(CCCC)N=O | inactive | – |
| O=P(OCC(Br)CBr)(OCC(Br)CBr)OCC(Br)CBr (stereo not given) | inactive | – |
| O=S1(=O)OCC2C(CO1)C1(Cl)C(Cl)=C(Cl)C2(Cl)C1(Cl)Cl (stereo not given) | inactive | – |
| N#Cc1cc([N+](=O)[O-])ccc1N | inactive | – |
| CC(C)(C)c1ccccc1OP(=O)(Oc1ccccc1)Oc1ccccc1 | – | 20 µM (active) |
| OCC(F)(F)OC(F)(F)C(F)(F)OC(F)(F)CO | inactive | – |
| OCC(F)(F)OC(F)(F)C(F)(F)OC(F)(F)C(F)(F)OC(F)(F)F | inactive | – |
| CCOC(=O)c1ccccc1C(=O)OCC | inactive | – |
| FC(F)(F)C(F)(C(F)(F)F)C(F)(F)C(F)(F)CC1CO1 (stereo not given) | inactive | – |
| Cc1ccc(N)cc1N | inactive | – |
| COP(=O)(CCC(=O)NCO)OC | inactive | – |
| [N-]=[N+]=[N-] | inactive | – |
| CCCCN(CCCC)SN(C)C(=O)Oc1cccc2c1OC(C)(C)C2 | – | 30.8 µM (active) |
| CCOS(=O)(=O)OCC | inactive | – |
